# Source: PubChem BioAssay (NCATS)
# Values joined by “and” are separate entries in the source; they are usually repeats but may differ in a detail not shown here. Equal entries are not always repeated. Results filed as inconclusive are left out. Some compounds were tested as several samples or in several runs, with calls that do not always agree. Active and inactive are the calls of the source. Calls follow the shape of the dose curve; as a rule, active = well fitted curve in the direction sought with a large enough effect; inconclusive = small, poorly fitted or top-dose-only effect, or another doubt; inactive = no such curve, though single readings can be large; an effect the other way counts as inactive or inconclusive.
# Test system: Tov112D
# Assay: Primary qHTS to identify gynecologic anti-cancer compounds using libraries of approved drugs and bioactive compounds (AID 1345084); also: nearly all actives have a fitted effect of over 55% in size; also: potency is read from the fitted curve at half-maximal effect
# Conditions: Gynecologic cancer cell panel viability, ATPlite luminescence, 48 h; series mostly up to 57.5 µM
# Outline: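 Cell viability after 48 h drug treatment, ATPlite luminescence readout; five doses.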
# % is scaled to controls: 0 for no effect and ±100 for the full control effect.
row,SMILES,Potency
1,O=c1[nH]sc2cc(Cl)ccc12,inactive
2,O=C(O)CNC(=O)CNC(=O)CNC(=O)CSC(=O)c1ccccc1,inactive
3,CN1CCC(Nc2ncc3ncnc(Nc4ccc(F)c(Cl)c4)c3n2)CC1,inactive
4,CC1CC(=O)NN=C1c1ccc(NCC(C)(C)NCC(O)COc2cc(Cl)ccc2C#N)cc1 (stereo not given),inactive
5,O=S(=O)(O)c1ccc2nc(-c3ccccc3)[nH]c2c1,inactive
6,C[C@H](CN1CCCC1)C(=O)c1ccc(C(F)(F)F)cc1,inactive
7,CC(C(O)c1ccccc1)N(C)CCOC(c1ccccc1)c1ccccc1 (stereo not given),inactive
8,CCCCCCCCCCCCCC[N+](C)(C)C,14.1 µM (active)
9,CCN(CC)CCOc1ccc(/C(=C(\Cl)c2ccccc2)c2ccccc2)cc1,inactive
10,CCOC(=O)C1=C(C)NC(C)=C(C(=O)OCC)C1c1ccccc1/C=C/C(=O)OC(C)(C)C,inactive
11,O=C(Nc1ccc(S(=O)(=O)N2CCOCC2)cc1)c1cc(Cl)ccc1NS(=O)(=O)c1ccc(Cl)s1,inactive
12,OC1(c2ccc(Cl)c(C(F)(F)F)c2)CCN(CCCC(c2ccc(F)cc2)c2ccc(F)cc2)CC1,31.6 µM (active) and inactive
13,CO[C@@H]1[C@@H](OC)[C@H](C)[C@@](O)(CC(=O)O)O[C@H]1[C@H](C)[C@H]1O[C@@]2(CC[C@@](C)([C@H]3CC[C@@](C)([C@@H]4O[C@@H]([C@H]5O[C@](C)(O)[C@H](C)C[C@@H]5C)C[C@@H]4OC4C[C@H](OC)[C@@H](OC)[C@H](C)O4)O3)O2)C[C@H](O)[C@H]1C (stereo not given in full),11.2 µM (active)
14,CCCCCC(=O)O[C@]1(C(C)=O)CC[C@H]2[C@@H]3CCC4=CC(=O)CC[C@]4(C)[C@H]3CC[C@@]21C,inactive

# Test system: not listed separately
# Assay: Drug repurposing screens with cells derived from glioblastoma tumor samples (AID 1345199); also: nearly all actives have a fitted effect of over 40% in size
# Conditions: GBM patient neurospheres viability, ATP luminescence, 48 h; at 45.9 µM (top of the series); tumour line B
# Outline: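 Primary testing used CD133+ neurospheres from four GBM patients, seven concentrations, 48 h exposure and ATP-based viability; confirmation added three slower-growing patient lines.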
row,SMILES,"activity, negative = cell killing"
1,CC(C)C[C@H](NC(=O)CNC(=O)[C@H](Cc1ccc(O)cc1)NC(=O)[C@H](CO)NC(=O)[C@H](Cc1c[nH]c2ccccc12)NC(=O)[C@H](Cc1cnc[nH]1)NC(=O)[C@@H]1CCC(=O)N1)C(=O)N[C@@H](CCCN=C(N)N)C(=O)N1CCC[C@H]1C(=O)NCC(N)=O (stereo in doubt),-6.26% (inactive)
2,CC1CC(=O)NN=C1c1ccc(NCC(C)(C)NCC(O)COc2cc(Cl)ccc2C#N)cc1 (stereo not given),-23.3% (inactive)
3,C[N+](C)(C)CCO,-20.6% (inactive) and -4.58% (inactive)
4,O=S(=O)(O)c1ccc2nc(-c3ccccc3)[nH]c2c1,-3.28% (inactive)
5,C[C@H](CN1CCCC1)C(=O)c1ccc(C(F)(F)F)cc1,-26.9% (inactive)
6,Oc1ccc(CCNCCCCCCNCCc2ccccc2)cc1O,-20.6% (inactive)
7,CCN(CC)CCNC(=O)c1ccc(NS(C)(=O)=O)cc1,-2.38% (inactive)
8,CC(=O)Oc1ccc(C2(c3ccc(OC(C)=O)cc3)Oc3ccccc3NC2=O)cc1,-28.4% (inactive)
9,NC(N)=NCCCCN=C(N)N,-8.5% (inactive)
10,O=C(Nc1ccc(S(=O)(=O)N2CCOCC2)cc1)c1cc(Cl)ccc1NS(=O)(=O)c1ccc(Cl)s1,-15.3% (inactive)

# Same assay, conditions: GBM patient neurospheres viability, ATP luminescence, 48 h; at 45.9 µM (top of the series); tumour line D
row,SMILES,"activity, negative = cell killing"
1,CC(C)C[C@H](NC(=O)CNC(=O)[C@H](Cc1ccc(O)cc1)NC(=O)[C@H](CO)NC(=O)[C@H](Cc1c[nH]c2ccccc12)NC(=O)[C@H](Cc1cnc[nH]1)NC(=O)[C@@H]1CCC(=O)N1)C(=O)N[C@@H](CCCN=C(N)N)C(=O)N1CCC[C@H]1C(=O)NCC(N)=O (stereo in doubt),6.77% (inactive)
2,CC1CC(=O)NN=C1c1ccc(NCC(C)(C)NCC(O)COc2cc(Cl)ccc2C#N)cc1 (stereo not given),-27.2% (inactive)
3,C[N+](C)(C)CCO,-15.3% (inactive) and -5.56% (inactive)
4,O=S(=O)(O)c1ccc2nc(-c3ccccc3)[nH]c2c1,-9.15% (inactive)
5,CCN(CC)CCNC(=O)c1ccc(NS(C)(=O)=O)cc1,-14.7% (inactive)
6,NC(N)=NCCCCN=C(N)N,-4.71% (inactive)

# Same assay, conditions: GBM patient neurospheres viability, ATP luminescence, 48 h; at 46 µM (top of the series); tumour line A
row,SMILES,"activity, negative = cell killing"
1,CC(C)C[C@H](NC(=O)CNC(=O)[C@H](Cc1ccc(O)cc1)NC(=O)[C@H](CO)NC(=O)[C@H](Cc1c[nH]c2ccccc12)NC(=O)[C@H](Cc1cnc[nH]1)NC(=O)[C@@H]1CCC(=O)N1)C(=O)N[C@@H](CCCN=C(N)N)C(=O)N1CCC[C@H]1C(=O)NCC(N)=O (stereo in doubt),-26% (inactive)
2,C[N+](C)(C)CCO,-28.3% (inactive) and -25.4% (inactive)
3,NC(N)=NCCCCN=C(N)N,-10% (inactive)

# Same assay, conditions: GBM patient neurospheres viability, ATP luminescence, 48 h; at 46.1 µM (top of the series); tumour line C
row,SMILES,"activity, negative = cell killing"
1,CC(C)C[C@H](NC(=O)CNC(=O)[C@H](Cc1ccc(O)cc1)NC(=O)[C@H](CO)NC(=O)[C@H](Cc1c[nH]c2ccccc12)NC(=O)[C@H](Cc1cnc[nH]1)NC(=O)[C@@H]1CCC(=O)N1)C(=O)N[C@@H](CCCN=C(N)N)C(=O)N1CCC[C@H]1C(=O)NCC(N)=O (stereo in doubt),-6.29% (inactive)
2,Nc1c2ccccc2nc2ccccc12,-4.16% (inactive)
3,C[N+](C)(C)CCO,20.9% (inactive) and 13.7% (inactive)
4,O=S(=O)(O)c1ccc2nc(-c3ccccc3)[nH]c2c1,-23.9% (inactive)
5,C[C@H](CN1CCCC1)C(=O)c1ccc(C(F)(F)F)cc1,-22.1% (inactive)
6,CCN(CC)CCNC(=O)c1ccc(NS(C)(=O)=O)cc1,-3.28% (inactive)
7,NC(N)=NCCCCN=C(N)N,-21.5% (inactive)
